Experimental data reported in the supplement of paper PMC10042075.
Counter-ions that a name gives are not always drawn.

System: LASCPC-01
Assay: cell viability relative to DMSO control (fraction); higher = less growth inhibition (more viable cells)
Conditions: 2 µM; 72 h
Method in brief: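 LASCPC-01 human prostate cancer cells were cultured at 37°C and 5% CO2 in modified HITES medium containing 5% fetal bovine serum, then seeded into 384-well plates and exposed to each compound at 2 μM for 72 hours. Viability was measured by CellTiter-Glo luminescence and reported as the ratio of compound-treated signal to solvent-only signal. Each measurement was done in three replicates, and the table lists only serotonin-pathway compounds from a 7315-compound library.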

Row | SMILES | cell viability
1 | O=C1CC2(CCCC2)CC(=O)N1CCCCN1CCN(c2ncccn2)CC1 [Buspirone hydrochloride] | 1.08
2 | CNS(=O)(=O)CCc1ccc2[nH]cc(C3CCN(C)CC3)c2c1 [Naratriptan hydrochloride] | 1.02
3 | NC(N)=NC(N)=Nc1cccc(Cl)c1 [1-(m-Chlorophenyl)-biguanide hydrochloride] | 1.03
4 | CC1(C)C(=O)N(CCN2CCC(C(=O)c3ccc(F)cc3)CC2)c2ccccc21 | 0.991
5 | CN(C)CCc1c[nH]c2ccc(CS(=O)(=O)N3CCCC3)cc12 [Almotriptan Malate] | 0.818
6 | CN1CCC[C@@H]1Cc1c[nH]c2ccc(CCS(=O)(=O)c3ccccc3)cc12 [Eletriptan hydrobromide] | 1.21
7 | CN1[C@@H]2CC[C@H]1C[C@@H](OC(=O)c1c[nH]c3ccccc13)C2 [Tropisetron] | 1.01
8 | N=C(N)NC(=N)Nc1ccccc1 [Phenylbiguanide] | 0.637
9 | Cc1cc(-c2ccccc2)nnc1NCCN1CCOCC1 [Minaprine dihydrochloride] | 1
10 | O=c1c(-c2ccc(O)cc2)coc2c([C@@H]3O[C@H](CO)[C@@H](O)[C@H](O)[C@H]3O)c(O)ccc12 [Puerarin] | 0.989
11 | COc1cc(/C=C/C(=O)NCCn2c(C(F)(F)F)cc3ccccc32)cc(OC)c1OC | 0.968
12 | COc1ccc(NC(=O)c2ccc(-c3ccc(-c4noc(C)n4)cc3C)cc2)cc1N1CCN(C)CC1 | 0.512
13 | Cc1nccn1CC1CCc2c(c3ccccc3n2C)C1=O (stereo not drawn) [Ondansetron hydrochloride] | 1.12
